Laboratory results: PubChem BioAssay AID1159580 (chemical genetic matrix, 2015)
Hit rate of the full screen: of about 5,500 compounds, about 2,000 (36%) were called active. About 18% were inconclusive and are not listed. Rule as the data show it: active = normalized growth mostly below about 0.91 (no sharp cut-off); inconclusive = no clear call, values can overlap the other calls; inactive = mostly above about 0.92. Some of the results follow.

Test: chemical genetic growth profiling, strain panel (AID 1159580);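 also: tested at 20 µM; growth read once vehicle control cultures reached saturation at 30 °C; 1 = growth at the plate median or of vehicle wells; lower values mean less growth of the strain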
Settings: growth OD

Measured: normalized growth

CC(N)CCCC(C)(C)O (centres undefined)
inactive: S. cerevisiae deletion strains, locus YJR066W, strain TOR1, hits give low values 1.01 | S. cerevisiae deletion strains, locus YKL009W, strain mrt4, hits give low values 0.985 | S. cerevisiae deletion strains, locus YKL068W, hits give low values 0.995 | S. cerevisiae deletion strains, locus YKL085W, strain MDH1 (second series), hits give low values 0.995 | S. cerevisiae deletion strains, locus YKL085W, strain MDH1, hits give low values 0.995 | S. cerevisiae deletion strains, locus YKL160W, strain elf1, hits give low values 0.991 | S. cerevisiae deletion strains, locus YKL190W, strain CNB1, hits give low values 0.995 | S. cerevisiae deletion strains, locus YKR001C, strain vps1, hits give low values 0.99 | S. cerevisiae deletion strains, locus YKR026C, strain gcn3, hits give low values 0.956 | S. cerevisiae deletion strains, locus YKR091W, strain srl3, hits give low values 0.977 | S. cerevisiae deletion strains, locus YLL001W, strain dnm1, hits give low values 0.974 | S. cerevisiae deletion strains, locus YLL026W, hits give low values 0.979 | S. cerevisiae deletion strains, locus YLL041C, strain sdh2, hits give low values 0.968 | S. cerevisiae deletion strains, locus YLR027C, strain aat2, hits give low values 0.99 | S. cerevisiae deletion strains, locus YLR039C, strain RIC1, hits give low values 1.01 | S. cerevisiae deletion strains, locus YLR058C, strain SHM2, hits give low values 1.01 | S. cerevisiae deletion strains, locus YLR102C, strain apc9, hits give low values 1.01 | S. cerevisiae deletion strains, locus YLR113W, strain HOG1, hits give low values 0.988 | S. cerevisiae deletion strains, locus YLR221C, strain rsa3, hits give low values 0.982 | S. cerevisiae deletion strains, locus YLR258W, strain gsy2, hits give low values 0.982 | S. cerevisiae deletion strains, locus YLR262C, strain YPT6 (second series), hits give low values 0.995 | S. cerevisiae deletion strains, locus YLR262C, strain YPT6, hits give low values 1.03 | S. cerevisiae deletion strains, locus YLR268W, strain sec22, hits give low values 0.999 | S. cerevisiae deletion strains, locus YLR320W, strain mms22, hits give low values 1.01 | S. cerevisiae deletion strains, locus YLR330W, strain CHS5, hits give low values 1.01 | S. cerevisiae deletion strains, locus YLR342W, strain FKS1 (second series), hits give low values 1.04 | S. cerevisiae deletion strains, locus YLR342W, strain FKS1, hits give low values 0.982 | S. cerevisiae deletion strains, locus YLR357W, strain rsc2, hits give low values 0.981 | S. cerevisiae deletion strains, locus YLR370C, strain arc18, hits give low values 0.988 | S. cerevisiae deletion strains, locus YLR371W, strain rom2, hits give low values 0.991 | S. cerevisiae deletion strains, locus YLR384C, strain iki3, hits give low values 0.985 | S. cerevisiae deletion strains, locus YLR418C, strain cdc73, hits give low values 1.05 | S. cerevisiae deletion strains, locus YML016C, strain PPZ1, hits give low values 1 | S. cerevisiae deletion strains, locus YML032C, strain rad52, hits give low values 0.986 | S. cerevisiae deletion strains, locus YML120C, strain ndi1, hits give low values 0.981 | S. cerevisiae deletion strains, locus YML124C, strain tub3, hits give low values 1.01 | S. cerevisiae deletion strains, locus YMR058W, strain fet3, hits give low values 0.974 | S. cerevisiae deletion strains, locus YMR078C, strain ctf18, hits give low values 1.01 | S. cerevisiae deletion strains, locus YMR125W, strain sto1, hits give low values 0.957 | S. cerevisiae deletion strains, locus YMR129W, hits give low values 0.978 | S. cerevisiae deletion strains, locus YMR205C, strain PFK2, hits give low values 1.01 | S. cerevisiae deletion strains, locus YMR223W, strain ubp8, hits give low values 1.02 | S. cerevisiae deletion strains, locus YMR231W, strain pep5, hits give low values 0.983 | S. cerevisiae deletion strains, locus YMR263W, strain SAP30, hits give low values 0.984 | S. cerevisiae deletion strains, locus YMR307W, strain GAS1, hits give low values 1.06 | S. cerevisiae deletion strains, locus YNL067W, strain RPL9B, hits give low values 0.973 | S. cerevisiae deletion strains, locus YNL071W, strain lat1, hits give low values 0.987 | S. cerevisiae deletion strains, locus YNL183C, strain NPR1, hits give low values 1.03 | S. cerevisiae deletion strains, locus YNL209W, strain ssb2, hits give low values 0.976 | S. cerevisiae deletion strains, locus YNL233W, strain BNI4, hits give low values 0.97 | S. cerevisiae deletion strains, locus YNL248C, strain rpa49, hits give low values 0.965 | S. cerevisiae deletion strains, locus YNL250W, strain rad50, hits give low values 0.996 | S. cerevisiae deletion strains, locus YNL271C, strain bni1, hits give low values 1.01 | S. cerevisiae deletion strains, locus YNL298W, strain CLA4, hits give low values 0.999 | S. cerevisiae deletion strains, locus YNL307C, strain MCK1, hits give low values 1.01 | S. cerevisiae deletion strains, locus YNL322C, strain KRE1 (second series), hits give low values 0.972 | S. cerevisiae deletion strains, locus YNR049C, strain mso1, hits give low values 0.965 | S. cerevisiae deletion strains, locus YNR052C, strain pop2, hits give low values 1 | S. cerevisiae deletion strains, locus YOL006C, strain TOP1, hits give low values 0.947 | S. cerevisiae deletion strains, locus YOL012C, strain htz1 0.693 | S. cerevisiae deletion strains, locus YOL147C, strain pex11, hits give low values 1 | S. cerevisiae deletion strains, locus YOR001W, strain rrp6, hits give low values 0.961 | S. cerevisiae deletion strains, locus YOR061W, strain CKA2, hits give low values 1 | S. cerevisiae deletion strains, locus YOR069W, strain VPS5, hits give low values 1.01 | S. cerevisiae deletion strains, locus YOR070C, strain gyp1, hits give low values 0.992 | S. cerevisiae deletion strains, locus YOR080W, strain dia2, hits give low values 0.98 | S. cerevisiae deletion strains, locus YOR083W, strain WHI5, hits give low values 0.979 | S. cerevisiae deletion strains, locus YOR106W, strain vam3, hits give low values 0.978 | S. cerevisiae deletion strains, locus YOR136W, strain idh2, hits give low values 0.991 | S. cerevisiae deletion strains, locus YOR144C, strain elg1, hits give low values 0.995 | S. cerevisiae deletion strains, locus YOR184W, strain ser1, hits give low values 0.999 | S. cerevisiae deletion strains, locus YOR231W, strain MKK1, hits give low values 1.03 | S. cerevisiae deletion strains, locus YOR265W, strain rbl2, hits give low values 0.982 | S. cerevisiae deletion strains, locus YOR270C, strain vph1, hits give low values 0.989 | S. cerevisiae deletion strains, locus YOR290C, strain snf2, hits give low values 0.94 | S. cerevisiae deletion strains, locus YOR316C, strain cot1, hits give low values 1 | S. cerevisiae deletion strains, locus YPL051W, strain arl3, hits give low values 0.979 | S. cerevisiae deletion strains, locus YPL055C, strain LGE1, hits give low values 0.915 | S. cerevisiae deletion strains, locus YPL078C, strain atp4, hits give low values 0.975 | S. cerevisiae deletion strains, locus YPL106C, strain sse1, hits give low values 0.951 | S. cerevisiae deletion strains, locus YPL240C, strain hsp82, hits give low values 0.966 | S. cerevisiae deletion strains, locus YPL241C, strain CIN2, hits give low values 1 | S. cerevisiae deletion strains, locus YPL256C, strain CLN2, hits give low values 1.1 | S. cerevisiae deletion strains, locus YPR119W, strain clb2, hits give low values 0.997 | S. cerevisiae deletion strains, locus YPR141C, strain kar3, hits give low values 1 | S. cerevisiae deletion strains, locus YPR163C, strain tif3, hits give low values 1 | S. cerevisiae deletion strains, locus YPR167C, strain met16, hits give low values 1.01 | S. cerevisiae deletion strains, strain wtn01, hits give low values 1 | S. cerevisiae strains, strain wild type, hits give low values 1
